# ChEMBL document CHEMBL3988442, “University of Dundee, Small-Polar-MMV Screening Library” (2021)
# For some assays here: Entries with a potency or affinity are not part of this list.
# Assays:
# Set-up in all cases: scale not given: direction of the effect not stated beside the values
# [1] = target: Protein translocase subunit SecA (Escherichia coli (strain K12)) (UniProt P10408); assay: Assay to Identify E. coli SecA ATPase Inhibitors; type: functional; conditions: 30 µM
# [2] = target: T1, Ubiquitin-activating enzyme e1, putative (Leishmania donovani (strain BPK282A1)) (UniProt E9BSI1); assay: Leishmania donovani Ubiquitin Activating Enzyme (LdE1); type: functional; conditions: 30 µM
# T1 sequence (whole entry): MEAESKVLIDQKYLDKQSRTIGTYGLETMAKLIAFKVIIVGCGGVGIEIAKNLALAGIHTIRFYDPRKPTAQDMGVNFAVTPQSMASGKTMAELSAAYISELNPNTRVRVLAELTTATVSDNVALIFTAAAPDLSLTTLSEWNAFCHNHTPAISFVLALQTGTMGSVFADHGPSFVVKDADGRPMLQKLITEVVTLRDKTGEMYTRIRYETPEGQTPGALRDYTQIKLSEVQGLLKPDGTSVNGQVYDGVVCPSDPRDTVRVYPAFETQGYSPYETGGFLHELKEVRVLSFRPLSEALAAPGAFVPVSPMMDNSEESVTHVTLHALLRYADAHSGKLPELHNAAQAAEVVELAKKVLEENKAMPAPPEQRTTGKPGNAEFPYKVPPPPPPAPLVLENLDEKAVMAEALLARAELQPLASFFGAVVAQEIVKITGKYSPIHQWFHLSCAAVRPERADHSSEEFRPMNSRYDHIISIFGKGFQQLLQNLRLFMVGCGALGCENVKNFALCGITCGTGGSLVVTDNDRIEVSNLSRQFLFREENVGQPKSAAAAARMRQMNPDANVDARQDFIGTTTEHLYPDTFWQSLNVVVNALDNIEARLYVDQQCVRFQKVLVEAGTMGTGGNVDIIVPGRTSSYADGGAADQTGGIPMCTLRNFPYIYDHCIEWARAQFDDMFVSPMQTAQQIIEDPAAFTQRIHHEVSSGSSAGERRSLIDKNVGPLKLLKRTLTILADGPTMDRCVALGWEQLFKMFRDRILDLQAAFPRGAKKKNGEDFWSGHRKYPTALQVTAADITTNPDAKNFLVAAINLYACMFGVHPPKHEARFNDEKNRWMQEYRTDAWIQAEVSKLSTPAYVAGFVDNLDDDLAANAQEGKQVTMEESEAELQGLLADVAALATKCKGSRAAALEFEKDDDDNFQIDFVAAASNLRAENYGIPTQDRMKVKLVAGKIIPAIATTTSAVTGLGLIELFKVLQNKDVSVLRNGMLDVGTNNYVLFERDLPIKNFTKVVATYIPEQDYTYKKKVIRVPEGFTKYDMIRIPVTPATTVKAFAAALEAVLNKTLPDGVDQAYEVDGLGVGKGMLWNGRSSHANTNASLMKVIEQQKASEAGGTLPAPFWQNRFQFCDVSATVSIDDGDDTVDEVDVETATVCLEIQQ
# [3] = target: AMP-activated protein kinase, AMPK (Homo sapiens) (UniProt P54646+O43741+P54619+Q9UGJ0+Q9Y478+Q13131+Q9UGI9); assay: AMP-dependent Kinase enzyme assay. An in vitro enzyme assay that detects ADP turnover that is directly proportional to AMPK activity. This uses naive AMPK that is activated during the assay with MK-8722; type: functional; conditions: 30 µM
# [4] = target: Sialic acid-binding Ig-like lectin 9 (Homo sapiens) (UniProt Q9Y336); assay: Hs-Siglec9 ALPHAscreen SOP 20170721; conditions: 10 µM
# Chain of Sialic acid-binding Ig-like lectin 9 (Homo sapiens) (Q9Y336 whole entry): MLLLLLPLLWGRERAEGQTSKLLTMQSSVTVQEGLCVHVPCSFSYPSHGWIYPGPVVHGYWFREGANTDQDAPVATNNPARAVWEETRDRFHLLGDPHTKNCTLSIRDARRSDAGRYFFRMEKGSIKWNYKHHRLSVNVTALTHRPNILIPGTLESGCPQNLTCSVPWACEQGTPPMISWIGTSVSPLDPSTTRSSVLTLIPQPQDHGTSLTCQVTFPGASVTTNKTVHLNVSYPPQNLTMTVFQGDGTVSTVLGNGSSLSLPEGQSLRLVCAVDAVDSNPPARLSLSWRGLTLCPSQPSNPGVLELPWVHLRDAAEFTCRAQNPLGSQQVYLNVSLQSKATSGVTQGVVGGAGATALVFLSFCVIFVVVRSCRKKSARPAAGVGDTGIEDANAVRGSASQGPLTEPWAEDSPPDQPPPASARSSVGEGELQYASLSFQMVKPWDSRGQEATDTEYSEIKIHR
# Trypanosoma cruzi = assay: Trypanosoma cruzi phosphomannomutase and mannose-1-phosphate guanylyltransferase assay; type: functional; conditions: 10 µM
# [5] = target: T2, Arginase-2, mitochondrial (Homo sapiens) (UniProt P78540); assay: in vitro enzyme assay to detect the production of urea directly proportional to the activity of Arginase II; type: functional; conditions: 33.3 µM; further: in the data most compounds retested in dose-response had high values
# T2 sequence (whole entry): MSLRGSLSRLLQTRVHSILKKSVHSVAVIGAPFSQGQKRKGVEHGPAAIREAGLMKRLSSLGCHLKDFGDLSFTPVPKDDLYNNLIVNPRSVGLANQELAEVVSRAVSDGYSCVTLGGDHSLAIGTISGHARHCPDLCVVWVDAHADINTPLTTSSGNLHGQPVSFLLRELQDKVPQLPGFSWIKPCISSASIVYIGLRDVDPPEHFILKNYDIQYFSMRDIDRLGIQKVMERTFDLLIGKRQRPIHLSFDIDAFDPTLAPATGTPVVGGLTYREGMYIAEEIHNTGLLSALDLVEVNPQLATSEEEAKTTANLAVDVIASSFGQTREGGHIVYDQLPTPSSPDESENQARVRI
# [6] = target: T3, Proteasome subunit beta (Trypanosoma cruzi) (UniProt O96673); assay: Trypanosoma cruzi proteasome chymotrypsin-like activity (TcProtChymo) assay.; further: in the data most compounds retested in dose-response had high values; type: functional; conditions: 9.37 µM
# T3 sequence (whole entry): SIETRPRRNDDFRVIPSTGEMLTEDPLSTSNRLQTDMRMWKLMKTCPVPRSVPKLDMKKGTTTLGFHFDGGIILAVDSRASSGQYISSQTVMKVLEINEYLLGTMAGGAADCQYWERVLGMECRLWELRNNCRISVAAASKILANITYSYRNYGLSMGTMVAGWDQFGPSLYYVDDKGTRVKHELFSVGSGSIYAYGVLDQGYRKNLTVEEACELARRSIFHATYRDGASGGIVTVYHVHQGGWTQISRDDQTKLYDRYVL
# Homo sapiens = species on record: Homo sapiens; assay: To identify inhibition of the IFN signalling (Jak-Stat) pathway via expression of an eGFP reporter gene under the control of an IFN-stimulated response element (ISRE) containing MxA promoter.; type: functional; conditions: 30 µM
# [7] = target: T4, Tyrosyl-tRNA synthetase, putative (Trypanosoma cruzi (strain CL Brener)) (UniProt Q4DSP6); assay: Trypanosoma cruzi tyrosyl tRNA synthetase (TcYRS) _High Tyrosine SOP; type: functional; conditions: 30 µM; further: in the data most compounds retested in dose-response had high values
# T4 sequence (whole entry): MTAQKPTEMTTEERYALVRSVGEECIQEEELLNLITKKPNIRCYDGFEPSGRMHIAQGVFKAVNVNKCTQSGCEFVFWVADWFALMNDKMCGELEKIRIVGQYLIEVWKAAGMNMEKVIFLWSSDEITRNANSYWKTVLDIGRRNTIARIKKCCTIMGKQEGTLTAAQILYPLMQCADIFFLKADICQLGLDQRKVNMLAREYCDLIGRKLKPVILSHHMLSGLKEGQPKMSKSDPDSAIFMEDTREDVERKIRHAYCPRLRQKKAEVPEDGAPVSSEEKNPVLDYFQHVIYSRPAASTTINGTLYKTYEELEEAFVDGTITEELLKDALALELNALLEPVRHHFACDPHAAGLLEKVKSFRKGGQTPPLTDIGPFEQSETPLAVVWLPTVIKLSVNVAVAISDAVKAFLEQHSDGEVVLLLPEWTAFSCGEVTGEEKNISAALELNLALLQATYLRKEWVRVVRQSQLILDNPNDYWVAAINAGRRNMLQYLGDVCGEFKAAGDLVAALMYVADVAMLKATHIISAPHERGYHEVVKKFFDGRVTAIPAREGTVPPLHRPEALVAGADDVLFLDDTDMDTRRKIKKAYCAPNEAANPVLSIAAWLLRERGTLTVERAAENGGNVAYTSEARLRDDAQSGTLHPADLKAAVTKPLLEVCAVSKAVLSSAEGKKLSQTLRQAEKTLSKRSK
# [8] = target: T4, Tyrosyl-tRNA synthetase, putative (Trypanosoma cruzi (strain CL Brener)); assay: Trypanosoma cruzi tyrosyl tRNA synthetase (TcYRS) SOP; type: functional; conditions: 30 µM
# [9] = target: Chromo domain-containing protein 1 (Saccharomyces cerevisiae (strain ATCC 204508 / S288c) (Baker's yeast)) (UniProt P32657); assay: ScCHD-1 Enzyme Inhibition Assay; type: functional; conditions: 30 µM; further: in the data most compounds retested in dose-response had high values
# Chain of Chromo domain-containing protein 1 (Saccharomyces cerevisiae (strain ATCC 204508 / S288c) (Baker's yeast)) (P32657 whole entry, the tested form may be a part): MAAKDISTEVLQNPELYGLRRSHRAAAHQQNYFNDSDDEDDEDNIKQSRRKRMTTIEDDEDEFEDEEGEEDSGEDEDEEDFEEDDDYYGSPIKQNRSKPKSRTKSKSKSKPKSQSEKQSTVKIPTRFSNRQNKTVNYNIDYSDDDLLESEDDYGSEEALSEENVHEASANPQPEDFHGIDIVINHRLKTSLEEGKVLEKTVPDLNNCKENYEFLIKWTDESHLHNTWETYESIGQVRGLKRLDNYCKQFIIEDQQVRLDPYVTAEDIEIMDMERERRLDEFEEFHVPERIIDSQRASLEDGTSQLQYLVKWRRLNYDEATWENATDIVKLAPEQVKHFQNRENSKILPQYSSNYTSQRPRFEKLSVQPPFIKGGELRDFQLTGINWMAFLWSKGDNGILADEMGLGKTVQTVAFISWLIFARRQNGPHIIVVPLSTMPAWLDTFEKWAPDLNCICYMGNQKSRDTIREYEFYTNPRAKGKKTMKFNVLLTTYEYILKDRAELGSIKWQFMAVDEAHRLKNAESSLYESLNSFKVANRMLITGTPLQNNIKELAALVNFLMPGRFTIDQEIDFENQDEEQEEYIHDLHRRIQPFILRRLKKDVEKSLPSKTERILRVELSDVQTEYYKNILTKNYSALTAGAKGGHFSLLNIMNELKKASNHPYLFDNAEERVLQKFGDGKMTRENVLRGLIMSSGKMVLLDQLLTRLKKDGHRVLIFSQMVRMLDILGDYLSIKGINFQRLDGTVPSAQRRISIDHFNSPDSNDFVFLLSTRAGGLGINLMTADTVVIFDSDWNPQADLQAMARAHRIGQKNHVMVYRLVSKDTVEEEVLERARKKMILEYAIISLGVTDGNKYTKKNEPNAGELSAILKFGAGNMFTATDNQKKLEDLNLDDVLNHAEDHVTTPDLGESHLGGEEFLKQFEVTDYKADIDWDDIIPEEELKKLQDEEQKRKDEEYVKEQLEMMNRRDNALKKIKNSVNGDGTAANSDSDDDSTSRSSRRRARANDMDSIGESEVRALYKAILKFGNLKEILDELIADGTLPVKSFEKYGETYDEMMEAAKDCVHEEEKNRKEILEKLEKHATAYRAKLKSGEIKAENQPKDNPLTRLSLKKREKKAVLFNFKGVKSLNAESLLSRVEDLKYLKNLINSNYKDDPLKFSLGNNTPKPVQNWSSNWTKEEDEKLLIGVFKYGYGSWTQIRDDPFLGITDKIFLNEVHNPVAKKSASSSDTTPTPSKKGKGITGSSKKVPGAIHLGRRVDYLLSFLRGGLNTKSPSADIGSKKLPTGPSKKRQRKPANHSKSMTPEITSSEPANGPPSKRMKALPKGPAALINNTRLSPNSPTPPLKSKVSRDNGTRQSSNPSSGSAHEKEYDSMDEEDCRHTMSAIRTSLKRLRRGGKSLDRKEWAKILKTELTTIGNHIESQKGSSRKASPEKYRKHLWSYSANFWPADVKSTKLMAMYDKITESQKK
# Chain of Protein translocase subunit SecA (Escherichia coli (strain K12)) (P10408 whole entry): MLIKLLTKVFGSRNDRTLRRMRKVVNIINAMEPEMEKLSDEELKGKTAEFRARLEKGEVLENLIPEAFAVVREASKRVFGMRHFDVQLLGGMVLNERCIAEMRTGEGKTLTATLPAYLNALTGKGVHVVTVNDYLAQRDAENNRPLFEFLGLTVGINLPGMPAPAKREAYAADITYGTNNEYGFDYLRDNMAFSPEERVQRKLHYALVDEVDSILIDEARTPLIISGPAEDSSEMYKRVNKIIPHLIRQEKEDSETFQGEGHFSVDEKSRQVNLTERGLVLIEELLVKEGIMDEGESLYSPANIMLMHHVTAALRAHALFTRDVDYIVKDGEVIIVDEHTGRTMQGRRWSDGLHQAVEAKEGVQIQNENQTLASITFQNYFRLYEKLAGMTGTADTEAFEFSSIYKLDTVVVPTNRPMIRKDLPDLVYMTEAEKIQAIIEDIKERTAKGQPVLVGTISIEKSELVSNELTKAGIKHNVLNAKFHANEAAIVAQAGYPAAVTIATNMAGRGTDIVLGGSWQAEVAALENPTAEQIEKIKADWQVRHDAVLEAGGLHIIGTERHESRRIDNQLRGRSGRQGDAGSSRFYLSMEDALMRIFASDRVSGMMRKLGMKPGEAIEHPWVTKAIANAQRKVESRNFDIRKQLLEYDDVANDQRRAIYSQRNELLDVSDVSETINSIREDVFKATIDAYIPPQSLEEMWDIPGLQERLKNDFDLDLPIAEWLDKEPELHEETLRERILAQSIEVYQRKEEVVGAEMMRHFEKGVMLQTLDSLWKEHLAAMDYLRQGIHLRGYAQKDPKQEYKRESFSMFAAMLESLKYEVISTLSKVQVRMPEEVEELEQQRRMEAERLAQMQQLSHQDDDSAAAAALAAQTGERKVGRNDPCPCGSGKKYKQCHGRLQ
SMILES,Percent Effect [1] [%],Percent Effect [2] [%],Percent Effect [3] [%],Percent Effect [4] [%],Percent Effect (Trypanosoma cruzi) [%],Percent Effect [5] [%],Percent Effect [6] [%],Percent Effect (Homo sapiens) [%],Percent Effect [7] [%],Percent Effect [8] [%],Percent Effect [9] [%]
CCN1CCC(NC(=O)CN2CCc3c(nc(C4CC4)n3C)C2)CC1,-2.61,-5.2,-9.14,13.3,0.374,6.76,-2.37,-16.3,1.94,0,-7.12
CCC1CCCCCN1C(=O)c1nnc2ccccc2c1N (configuration not stated),-4.89,2.63,3.98,-3.48,-2.82,0,9.11,7.13,0,2.6,-1.43
CC(C)C(=O)N1CCN(Cc2cc(-c3ccncc3)nn2C)CC1,-5.03,12.2,-0.905,1.54,3.75,-3.48,8.89,0.905,-5.38,11.7,-13.7
O=C(Cc1ccccc1F)N1CCN(C(=O)c2cccc(F)c2)CC1,0.735,7.89,-4.8,-9.01,-7.69,3.55,18.9,13.3,0,-59.7,27.2
Cc1cccc2c1cnn2CCCNC(=O)C(C)C,-4.75,13,0.24,14.3,7.96,-5.52,6.16,5.24,5.38,11.1,-0.927
Cn1cnc2c1CCN(Cc1noc(-c3ccccc3)n1)C2,-4.07,15.8,-9.94,14.2,3.08,-2.52,1.27,-13.4,6.4,11.1,0.774
O=C(c1ccnnc1)N1CCN2C[C@H](Oc3cccc(F)c3)C[C@H]2C1,-1.92,8,-1.06,6.61,-2.7,-20.2,1.37,-0.178,-2.08,10,-6.63
Cc1csc([C@@H]2C[C@@H]3CCN(Cc4cnn(C)c4)C[C@H]3O2)n1,-5.44,2.6,-0.433,1.83,-0.0983,-5.52,3.33,-23.4,1.07,1.24,-4
O=C(NCC(O)CN1CCc2ccccc2C1)Nc1cccnc1 (configuration not stated),-4.38,13,3.15,3.21,0.294,3.58,11.2,14.5,1.91,-25.9,-11.5
O=C(O)C(c1ccc2c(c1)OCO2)N1CCC(C(=O)N2CCCC2)CC1 (configuration not stated),-6.55,0,-3.95,1.83,-5.36,-1.56,4.18,2.87,4.92,3.7,-5.45
O=C(NCCNc1ncccn1)Nc1cc(C(F)(F)F)c[nH]c1=O,-4.49,8.11,2.74,1.17,1.02,-2.4,0.539,8.76,6.93,15.8,-3.38
O=C(NCC1CC1)N1CCN(Cc2ccc3c(c2)OCCO3)CC1,-2.95,5.26,1.09,12.6,3.08,1.08,4.99,20,3.45,13.6,0.382
CC(=O)N1CCN(C(=O)C2SCCc3sccc32)CC1 (configuration not stated),-7.67,0,-1.92,7.24,-2.15,-0.833,2.11,6.62,3.96,-1.22,0.658
CC(C)c1nc(C2CCCN(C(=O)c3ccc4nccn4c3)C2)no1 (configuration not stated),-2.08,10.4,2.88,12.4,-1.47,1.47,3.15,-11.3,1.91,7.06,-11.9
COc1ccc2c(c1)CCCN2Cc1nc2c(cnn2C)c(=O)[nH]1,-3.64,20.2,-9.32,-0.208,-2.36,2.28,3.52,3.6,9.36,16.5,-5.55
CN(Cc1ccco1)C[C@H]1OC[C@@H]2CCN(Cc3cccnc3)C[C@@H]21,-2.62,10.7,0.611,-1.35,0.772,-51.1,8.55,1.18,0,10,-2.25
Cc1cc(C(=O)NCc2ccccn2)no1,0.824,2.7,-14.1,-0.919,2.92,-3.21,6.49,7.17,3.45,-63,0.179
CC(C)c1nc(C2CCCN(C(=O)c3ccc4[nH]cnc4c3)C2)no1 (configuration not stated),-9.93,18.2,-3.37,3.45,5.97,-5.26,12.5,10.7,5.71,2.35,-15.3
Cc1cc(C(=O)NCCN2CCCC(C)C2)nn1C (configuration not stated),-4.5,5.2,-3.57,-8.23,-0.187,0,0.169,27.8,3.88,7.32,-0.528
COCCO[C@H]1CCN(C(=O)c2ccc[nH]2)[C@H]1Cc1ccncc1,-5.53,0,12.9,1.19,-3.74,-2.1,2.73,-2.22,3.19,6.41,0.525
COCCCC1CCCN(C(=O)CCc2cc(O)no2)C1 (configuration not stated),0.503,4.17,-6.36,2.98,1.46,13.2,18.2,12.3,8.42,15.4,-2.19
Cc1nc(CN2CCOCC3(CCN(c4cccnc4)CC3)C2)cs1,-4.45,5.41,0.402,-0.618,-2.34,2.08,14.4,4.77,3.96,11,3.31
